According to PubChem BioAssay AID1159580 (chemical genetic matrix, 2015):
Screen size: about 5,500 compounds; about 2,000 (36%) were called active. About 18% were inconclusive and are not listed. Rule as the data show it: active = normalized growth mostly below about 0.91 (no sharp cut-off); inconclusive = no clear call, values can overlap the other calls; inactive = mostly above about 0.92. The list shows a part of the results.

Experiment: chemical genetic growth profiling, strain panel (AID 1159580);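 also: tested at 20 µM; growth read once vehicle control cultures reached saturation at 30 °C; 1 = growth at the plate median or of vehicle wells; lower values mean less growth of the strain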
Conditions: growth OD

Measured: normalized growth

NC[C@@H]1O[C@H](O[C@@H]2[C@@H](CO)OC(O[C@@H]3[C@@H](O)[C@H](N)C[C@H](N)[C@H]3OC3O[C@H](CN)[C@@H](O)[C@H](O)[C@H]3N)[C@@H]2O)[C@H](N)[C@@H](O)[C@@H]1O (some centres not stated)
inactive: S. cerevisiae deletion strains, locus YJR075W, strain HOC1, stronger effect = lower value 1.02 | S. cerevisiae deletion strains, locus YKL009W, strain mrt4, stronger effect = lower value 1.06 | S. cerevisiae deletion strains, locus YKL068W, stronger effect = lower value 1.01 | S. cerevisiae deletion strains, locus YKL085W, strain MDH1 (second series), stronger effect = lower value 1.01 | S. cerevisiae deletion strains, locus YKL085W, strain MDH1, stronger effect = lower value 1.01 | S. cerevisiae deletion strains, locus YKL160W, strain elf1, stronger effect = lower value 1.02 | S. cerevisiae deletion strains, locus YKL190W, strain CNB1, stronger effect = lower value 1 | S. cerevisiae deletion strains, locus YKR001C, strain vps1, stronger effect = lower value 1.04 | S. cerevisiae deletion strains, locus YKR026C, strain gcn3, stronger effect = lower value 1.03 | S. cerevisiae deletion strains, locus YKR091W, strain srl3, stronger effect = lower value 1.02 | S. cerevisiae deletion strains, locus YLL001W, strain dnm1, stronger effect = lower value 1.06 | S. cerevisiae deletion strains, locus YLL026W, stronger effect = lower value 1.02 | S. cerevisiae deletion strains, locus YLL041C, strain sdh2, stronger effect = lower value 1.02 | S. cerevisiae deletion strains, locus YLR027C, strain aat2, stronger effect = lower value 1.01 | S. cerevisiae deletion strains, locus YLR039C, strain RIC1, stronger effect = lower value 0.973 | S. cerevisiae deletion strains, locus YLR058C, strain SHM2, stronger effect = lower value 1 | S. cerevisiae deletion strains, locus YLR102C, strain apc9, stronger effect = lower value 1.02 | S. cerevisiae deletion strains, locus YLR113W, strain HOG1, stronger effect = lower value 0.981 | S. cerevisiae deletion strains, locus YLR221C, strain rsa3, stronger effect = lower value 1.04 | S. cerevisiae deletion strains, locus YLR258W, strain gsy2, stronger effect = lower value 1.01 | S. cerevisiae deletion strains, locus YLR262C, strain YPT6 (second series), stronger effect = lower value 1.03 | S. cerevisiae deletion strains, locus YLR262C, strain YPT6, stronger effect = lower value 1.02 | S. cerevisiae deletion strains, locus YLR268W, strain sec22, stronger effect = lower value 1.05 | S. cerevisiae deletion strains, locus YLR320W, strain mms22, stronger effect = lower value 1.05 | S. cerevisiae deletion strains, locus YLR330W, strain CHS5, stronger effect = lower value 0.996 | S. cerevisiae deletion strains, locus YLR342W, strain FKS1 (second series), stronger effect = lower value 1.03 | S. cerevisiae deletion strains, locus YLR342W, strain FKS1, stronger effect = lower value 1.03 | S. cerevisiae deletion strains, locus YLR357W, strain rsc2, stronger effect = lower value 1.04 | S. cerevisiae deletion strains, locus YLR370C, strain arc18, stronger effect = lower value 1.04 | S. cerevisiae deletion strains, locus YLR371W, strain rom2, stronger effect = lower value 1.02 | S. cerevisiae deletion strains, locus YLR384C, strain iki3, stronger effect = lower value 1.03 | S. cerevisiae deletion strains, locus YLR418C, strain cdc73, stronger effect = lower value 1.04 | S. cerevisiae deletion strains, locus YML016C, strain PPZ1, stronger effect = lower value 1.01 | S. cerevisiae deletion strains, locus YML032C, strain rad52, stronger effect = lower value 1.02 | S. cerevisiae deletion strains, locus YML120C, strain ndi1, stronger effect = lower value 1.05 | S. cerevisiae deletion strains, locus YML124C, strain tub3, stronger effect = lower value 1.01 | S. cerevisiae deletion strains, locus YMR058W, strain fet3, stronger effect = lower value 1.03 | S. cerevisiae deletion strains, locus YMR078C, strain ctf18, stronger effect = lower value 1.04 | S. cerevisiae deletion strains, locus YMR125W, strain sto1, stronger effect = lower value 1.04 | S. cerevisiae deletion strains, locus YMR129W, stronger effect = lower value 1.02 | S. cerevisiae deletion strains, locus YMR205C, strain PFK2, stronger effect = lower value 1.03 | S. cerevisiae deletion strains, locus YMR223W, strain ubp8, stronger effect = lower value 1 | S. cerevisiae deletion strains, locus YMR231W, strain pep5, stronger effect = lower value 1.03 | S. cerevisiae deletion strains, locus YMR263W, strain SAP30, stronger effect = lower value 1.01 | S. cerevisiae deletion strains, locus YMR307W, strain GAS1, stronger effect = lower value 1.1 | S. cerevisiae deletion strains, locus YNL067W, strain RPL9B, stronger effect = lower value 1.02 | S. cerevisiae deletion strains, locus YNL071W, strain lat1, stronger effect = lower value 1.03 | S. cerevisiae deletion strains, locus YNL128W, strain TEP1, stronger effect = lower value 1.02 | S. cerevisiae deletion strains, locus YNL153C, strain GIM3, stronger effect = lower value 1 | S. cerevisiae deletion strains, locus YNL183C, strain NPR1, stronger effect = lower value 0.944 | S. cerevisiae deletion strains, locus YNL209W, strain ssb2, stronger effect = lower value 1.03 | S. cerevisiae deletion strains, locus YNL233W, strain BNI4, stronger effect = lower value 0.985 | S. cerevisiae deletion strains, locus YNL248C, strain rpa49, stronger effect = lower value 0.992 | S. cerevisiae deletion strains, locus YNL250W, strain rad50, stronger effect = lower value 1 | S. cerevisiae deletion strains, locus YNL271C, strain bni1, stronger effect = lower value 1.02 | S. cerevisiae deletion strains, locus YNL298W, strain CLA4, stronger effect = lower value 1.01 | S. cerevisiae deletion strains, locus YNL307C, strain MCK1, stronger effect = lower value 1.02 | S. cerevisiae deletion strains, locus YNL322C, strain KRE1 (second series), stronger effect = lower value 1.04 | S. cerevisiae deletion strains, locus YNL322C, strain KRE1, stronger effect = lower value 0.997 | S. cerevisiae deletion strains, locus YNR049C, strain mso1, stronger effect = lower value 1.03 | S. cerevisiae deletion strains, locus YNR052C, strain pop2, stronger effect = lower value 1.01 | S. cerevisiae deletion strains, locus YOL006C, strain TOP1, stronger effect = lower value 0.979 | S. cerevisiae deletion strains, locus YOL012C, strain htz1 0.869 | S. cerevisiae deletion strains, locus YOL147C, strain pex11, stronger effect = lower value 1.01 | S. cerevisiae deletion strains, locus YOR001W, strain rrp6, stronger effect = lower value 0.982 | S. cerevisiae deletion strains, locus YOR061W, strain CKA2, stronger effect = lower value 1.01 | S. cerevisiae deletion strains, locus YOR069W, strain VPS5, stronger effect = lower value 1 | S. cerevisiae deletion strains, locus YOR070C, strain gyp1, stronger effect = lower value 1.03 | S. cerevisiae deletion strains, locus YOR080W, strain dia2, stronger effect = lower value 1.03 | S. cerevisiae deletion strains, locus YOR083W, strain WHI5, stronger effect = lower value 1.02 | S. cerevisiae deletion strains, locus YOR106W, strain vam3, stronger effect = lower value 1.04 | S. cerevisiae deletion strains, locus YOR136W, strain idh2, stronger effect = lower value 1.01 | S. cerevisiae deletion strains, locus YOR144C, strain elg1, stronger effect = lower value 1.02 | S. cerevisiae deletion strains, locus YOR184W, strain ser1, stronger effect = lower value 1.03 | S. cerevisiae deletion strains, locus YOR231W, strain MKK1, stronger effect = lower value 1.01 | S. cerevisiae deletion strains, locus YOR265W, strain rbl2, stronger effect = lower value 1.02 | S. cerevisiae deletion strains, locus YOR270C, strain vph1, stronger effect = lower value 1.06 | S. cerevisiae deletion strains, locus YOR290C, strain snf2, stronger effect = lower value 1.04 | S. cerevisiae deletion strains, locus YOR316C, strain cot1, stronger effect = lower value 1.03 | S. cerevisiae deletion strains, locus YPL051W, strain arl3, stronger effect = lower value 1.01 | S. cerevisiae deletion strains, locus YPL055C, strain LGE1, stronger effect = lower value 0.973 | S. cerevisiae deletion strains, locus YPL078C, strain atp4, stronger effect = lower value 1.01 | S. cerevisiae deletion strains, locus YPL106C, strain sse1, stronger effect = lower value 1.01 | S. cerevisiae deletion strains, locus YPL240C, strain hsp82, stronger effect = lower value 1.03 | S. cerevisiae deletion strains, locus YPL241C, strain CIN2, stronger effect = lower value 0.998 | S. cerevisiae deletion strains, locus YPL256C, strain CLN2, stronger effect = lower value 0.997 | S. cerevisiae deletion strains, locus YPR119W, strain clb2, stronger effect = lower value 1.02 | S. cerevisiae deletion strains, locus YPR141C, strain kar3, stronger effect = lower value 1.02 | S. cerevisiae deletion strains, locus YPR163C, strain tif3, stronger effect = lower value 1.03 | S. cerevisiae deletion strains, locus YPR167C, strain met16, stronger effect = lower value 1.02 | S. cerevisiae deletion strains, strain wtn01, stronger effect = lower value 1.03 | S. cerevisiae strains, strain wild type, stronger effect = lower value 1.01
